TDP1 cell noCPT = qHTS for Inhibitors of human tyrosyl-DNA phosphodiesterase 1 (TDP1): qHTS in cells in absence of CPT; DT40 Tdp1-/- hTDP1 cells, no CPT, ATP luminescence, 48 h; Potency, µM (doses to about 46.2 µM), for the others: at the top dose activity change, negative = growth inhibition, usual class: inhibitors; 420,000 compounds, 15% hits; also: potency is read from the fitted curve at half-maximal effect; nearly all actives have a fitted effect of over 55% in size
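A cellular qHTS used chicken DT40 cells lacking endogenous Tdp1 but carrying stably transfected human TDP1. Compounds were applied without camptothecin, and cell growth kinetics were judged by ATP-dependent luminescence after ≥48 hr.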
IL-1B inflam inh = blocks inflammasome-driven IL-1 beta release | THP-1 LPS/ATP IL-1B secretion, AlphaLISA, 16 h; hits give low values | activity change, % at 57.5 µM | 360,000 compounds, 4.7% hits | AID 743279; in the data active = activity change below about -50%; inconclusive = mostly about -30% to -49%
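THP-1 cells pretreated 1 hr with compounds (up to 57.5 uM final), then stimulated with LPS (250 ng/mL final) plus ATP (1.25 mM final); secreted IL-1B measured by AlphaLISA after 16 hr, decreased signal indicating inhibition.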
RORg inh = ROR gamma (mouse) transcription inhibition | P51450 | 310,000 compounds, 5.4% hits | AID 2551 | Potency, µM (series often up to 53.6 µM), for inactives: top-dose activity change, negative = inhibition, hits mostly inhibitors | Drosophila S2 Gal4-RORgamma UAS-luciferase reporter, 20 h; also: potency is read from the fitted curve at half-maximal effect; nearly all actives have a fitted effect of over 60% in size
Target sequence (P51450 whole entry, looked up, the tested form may be a part): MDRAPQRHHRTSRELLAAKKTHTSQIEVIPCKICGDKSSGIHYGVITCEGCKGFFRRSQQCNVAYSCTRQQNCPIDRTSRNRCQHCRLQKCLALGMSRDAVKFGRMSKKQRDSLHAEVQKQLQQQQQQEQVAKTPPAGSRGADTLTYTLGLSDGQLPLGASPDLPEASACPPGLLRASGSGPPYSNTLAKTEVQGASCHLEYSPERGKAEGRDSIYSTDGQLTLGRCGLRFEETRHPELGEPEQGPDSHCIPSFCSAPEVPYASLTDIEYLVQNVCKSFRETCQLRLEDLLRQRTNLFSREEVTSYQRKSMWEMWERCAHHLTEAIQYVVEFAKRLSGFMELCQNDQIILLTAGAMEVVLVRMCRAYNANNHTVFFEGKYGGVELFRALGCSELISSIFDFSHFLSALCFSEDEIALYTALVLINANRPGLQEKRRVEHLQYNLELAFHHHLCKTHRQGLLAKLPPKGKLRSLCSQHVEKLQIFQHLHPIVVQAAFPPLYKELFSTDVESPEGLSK
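Drosophila Schneider cells stably carrying a metallothionein-driven Gal4 DBD–ROR gamma fusion and a UAS-Photinus luciferase reporter were exposed to compound for 1 hr, then induced with copper sulfate (700 uM final) for 20 hr at ambient temperature before luminescence reading.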
DT40 TDP1 CPT = growth inhibition of DT40 Tdp1-/-;hTDP1 cells with camptothecin (screen for TDP1 inhibitors). chicken DT40 Tdp1-/-;hTDP1 cells + 20 nM CPT, ATP luminescence, 48 h. Potency, µM (doses to about 46.2 µM), inactives show at the highest dose activity change, negative = growth inhibition, most hits filed as inhibitors. 420,000 compounds, 12% hits. AID 686979; also: potency is read from the fitted curve at half-maximal effect; nearly all actives have a fitted effect of over 55% in size
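Chicken DT40 Tdp1-/- cells complemented with human TDP1, 400 cells/well, exposed to compounds plus 20 nM camptothecin for at least 48 h at 37 C; viability read as ATP content by CellTiter-Glo luminescence.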
Gal4-VP16 FLuc = inhibits Gal4-VP16 luciferase reporter, ROR gamma counter-screen | AID 2546 | Drosophila S2 Gal4-VP16 UAS-luciferase, luminescence, 20 h | 310,000 compounds, 3.5% hits | Potency, µM (series often up to 53.6 µM), for inactives: at the top dose activity, negative = inhibition, usual class: inhibitors;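 also: Gal4-VP16 expression switched on by copper sulfate through the metallothionein promoter; potency is read from the fitted curve at half-maximal effect; nearly all actives have a fitted effect of over 50% in size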
LDHA block = blocks human lactate dehydrogenase A. P00338. purified LDHA, NADH/diaphorase-resazurin fluorescence; hits give low values. activity change, % (values are at about 110 or 230 µM). 480,000 compounds, 0.15% hits; in the data active = activity change below about -30%; inconclusive = mostly about -25% to -30%;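 also: plate controls were DMSO wells for no effect and wells without enzyme for full effect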
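LDH5 2 nM; NADH 0.06 mM, pyruvate 0.2 mM; 200 mM Tris pH 7.4, EDTA, Tween-20; 5 min RT. Detection: diaphorase 0.133 mg/mL + resazurin 37 µM, fluorescence ex540/em590 at 0 and 20 min; normalized to enzyme-free and DMSO wells.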
* hit, by the source's call; ? = inconclusive; / = no result shown; ! = not active in a repeat; [ ] = another dose, or the depositor's remark. Rows were chosen to be rich in hits. Some 18% of all compounds tested hit in one or more screens of this group. Unless noted, calls follow the shape of the dose curve; as a rule, active = well fitted curve in the direction sought with a large enough effect; inconclusive = small, poorly fitted or top-dose-only effect, or another doubt; inactive = no such curve, though single readings can be large; an effect the other way counts as inactive or inconclusive. Unless noted, % is scaled to controls: 0 for no effect and ±100 for the full control effect.

SMILES	TDP1 cell noCPT	IL-1B inflam inh	RORg inh	DT40 TDP1 CPT	Gal4-VP16 FLuc	LDHA block
COC(=O)c1cnn(-c2nc(OC)cc(OC)n2)c1C	?	-8	-19%	-13%	-5%	-1
COc1cc(OC)c(OC)cc1CN1CCc2nc(Nc3ccc4c(c3)OCCO4)ncc2C1	?	/	/	16µM*	/	6
O=C1NC[C@H](c2ccccc2)OC(=O)[C@@H](Cc2ccc(F)cc2)C/C=C\C[C@H]1CC(=O)N(CCO)Cc1ccccc1	?	0	/	8.2µM*	/	7
C#CC[N+](C)(C)CC#Cc1ccccc1	-11%	-66*	2%	-2%	5%	-7
COc1ccc(-c2ccc(SCC(=O)NCc3ccc4c(c3)OCO4)nn2)cc1OC	29µM*	-95*	7%	?	-16%	3
COC(=O)c1ccc(CC2(C)C(=O)Nc3ccc(-c4cccc(C(F)(F)F)c4)cc32)o1 (stereo unspecified)	16µM*	-24	/	?	/	5
CCN(C(=O)c1cccc(Br)c1)C1CC1	/	/	/	/	/	-24
CCOc1ccc(C(=O)N(Cc2nc(-c3cccc(C)c3)no2)C(C)C)cc1	?	/	/	21µM*	/	5
Cc1ccc(NCCCn2cnc(C(=O)Nc3ccc(C)c(C)c3)n2)cc1C	-25%	-6	/	-26%	/	1
Cc1ccc(NC(=O)C(C#N)=C2CCC(C(C)(C)C)CC2)cc1 (stereo unspecified)	/	/	/	/	/	-1
CCNCc1ccc(-c2ccccc2Cl)o1	/	/	/	/	/	-2
Clc1ccc(Cn2ncc3c(N4CCOCC4)ncnc32)cc1	23µM*	-11	?	?	17%[0.365 µM]	4
CCCCCCCCOc1ccc(/C=C(/C#N)c2ccccn2)cc1	/	/	/	/	/	6
Cc1cc(C(=O)COc2cccnc2[N+](=O)[O-])c(C)n1Cc1ccco1	26µM*	5	-38%	?	?	-1
CN1CCN(C2=Nc3ccccc3Sc3ccc(Cl)cc32)CC1	11µM*	/	7%[10 µM]	?	-13%	/
COc1ccc(-c2c(NC(=O)c3cccs3)oc3c(C)cccc3c2=O)cc1OC	/	/	/	/	/	-10
Cc1nn(Cc2ccccc2Cl)c(C)c1C(=O)NC1=NCCS1	-15%	10	10µM*	0%	-1%	-1
Cc1ccc(S(=O)(=O)N(C)C(C)c2cc3ccccc3o2)cc1 (stereo unspecified)	/	/	/	/	/	11
CC1=C(C(=O)Nc2cccc(C(=O)NC(C)c3ccccc3)c2)SCCO1 (stereo unspecified)	16µM*	-10	21%	?	2%	-14
CCn1nc(C(=O)N2CCN(CC(=O)NC3CC3)CC2)c2ccccc2c1=O	/	/	/	/	/	-1
CCN(CC)c1ccc(S(=O)(=O)N2CCOCC2)cc1NC(=O)COC(=O)/C=C/c1ccc(C)o1	10µM*	?	/	13µM*	/	-1
O=C(O)C1CC=CCC1c1nc2ccccc2s1 (stereo unspecified)	/	/	/	/	/	4
CC(=O)Nc1ccccc1C(=O)N1CCN(C(c2ccccc2)c2ccccc2)CC1	/	/	/	/	/	6
CCCNC(=O)Nc1c(NCCC)c2ccccc2oc1=O	/	/	/	/	/	0
CCOC(=O)[C@]12CCCC=C1N(CCc1ccc(OC)c(OC)c1)C(=O)[C@H](CC(=O)NCCCCc1ccccc1)C2	16µM*	-57*	/	?	/	1
SMILES	TDP1 cell noCPT	IL-1B inflam inh	RORg inh	DT40 TDP1 CPT	Gal4-VP16 FLuc	LDHA block
O=C(CCSc1nnc(NC2CC2)s1)Nc1cccc(Cl)c1	/	/	/	/	/	2
CCc1c(C)sc(NC(=O)Cc2ccc(Cl)cc2Cl)c1C#N	/	/	/	/	/	5
CC(=O)Oc1ccc2c(c1)O/C(=C\c1ccncc1)C2=O	-23%	?	-6%	?	-11%	-2
COc1ccc(OC(F)(F)F)cc1CC1(C)C(=O)Nc2cccc(Cl)c21 (stereo unspecified)	15µM*	0	/	?	/	-6
CNC(=S)N/N=C(\C)c1ccc(-n2ccnc2)cc1	4%	-11	8.9µM*	-3%	?	0
Cc1n[nH]c(C)c1N1C(=O)c2cccc3c(Br)ccc(c23)C1=O	?	-107*	29%	?	-9%	-5
CCN(CC)S(=O)(=O)c1cc(NC(=O)NCCCl)ccc1C	?	46	8%	?	3%	-5
CCN(CC)C(=O)CSC1=C(C#N)C(c2ccco2)C(C(=O)OCCOC)=C(C)N1 (stereo unspecified)	?	0	44%	21µM*!	?	-2
Cc1ccc(C(=O)Nc2cccc(C(F)(F)F)c2)cc1Nc1cnccn1	16µM*	11	?	23µM*	3%	4
O=C(CCS(=O)(=O)c1nc(-c2ccc3c(c2)OCO3)cc(C(F)(F)F)n1)Nc1ccc(F)c(Cl)c1	5.8µM*	/	/	2.6µM*	/	5
O=c1ccn(CCc2c[nH]c3ccccc23)c2c1CCCC2	-19%	-58*	?	-24%	5%	-6
COc1cccc(/C=N/NC(=O)c2cccc3ccccc23)c1	?	33	-4%	?	4%	-2
CCOCCCNC(=O)c1cc(C)nc2ccc(C)cc12	/	/	/	/	/	3
CCCCNC(=O)CSc1nc(COc2ccccc2)nc2ccccc12	?	-99*	10%	-12%	-13%	-11
COc1ccccc1NC(=O)CN1CCN(CC(=O)Nc2cc(C)ccc2OC)CC1	-28%	17	-16%	-23%	3%	0
N=c1c2c(n(Cc3cccc(Cl)c3)c3c1CCC3)CCCC2	1.8µM*	-79*	?	2.6µM*	-15%	0
CCN1CCN(CC(=O)Nc2oc3ccccc3c(=O)c2-c2ccc(OC)c(OC)c2)CC1	/	/	/	/	/	-6
O=C(NCc1cccnc1)c1ccc(COc2ccc(Cl)cc2)cc1	10µM*	-15	?	16µM*	?	3
COc1ccc(/C=C/C(=O)N2CCC(c3nc4ccccc4o3)CC2)cc1OC	16µM*	/	/	?	/	0
Cc1c(O)ccc(/C(Cc2ccc3ccccc3n2)=N\O)c1O	21µM*	-67*	?	21µM*	?	-3
O=C(OCC(=O)N1CCC(Cc2ccccc2)CC1)c1ccccc1O	29µM*	-8	/	?	/	0
